Assay results published in PubChem BioAssay (NCI).
About 83,000 compounds went through this panel and 20% of them were active in at least one assay; those are over-represented in the sample as a whole.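 Compound tested at a single concentration for 48 hours in 96-well plates; a percent growth value below 10 was scored as active.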 The source made the active and inactive calls.

What was measured:
Assay in all cases: NCI-60 one-dose screen, 48 h (100 = growth as untreated, 0 = no growth, -100 = all killed)
Details in all cases: 10 µM
T-47D breast = system: T-47D breast
BT-549 breast = system: BT-549 breast
MDA-MB-435 melanoma = system: MDA-MB-435 melanoma
SW-620 colon = system: SW-620 colon
MCF7 breast = system: MCF7 breast
HCT-116 colon = system: HCT-116 colon
HCC-2998 colon = system: HCC-2998 colon
KM12 colon = system: KM12 colon

Measured: growth

COc1ccc(NC(=O)c2sc3nc4c(cc3c2N)C(O)CCC4)cc1 (centres undefined)
inactive: T-47D breast 93.9% | BT-549 breast 97.4% | MDA-MB-435 melanoma 84.6% | SW-620 colon 95.8% | MCF7 breast 89.6% | HCT-116 colon 104% | HCC-2998 colon 113% | KM12 colon 98%

CCCCCCCC/C=C/CCCCCCCCC1=NCCN1CCO
inactive: T-47D breast 79.7% | BT-549 breast 83.1% | MDA-MB-435 melanoma 68.9% | SW-620 colon 40% | MCF7 breast 71.2% | HCC-2998 colon 97.8% | KM12 colon 62.5%
active: HCT-116 colon 7.94%

CCCCCCCCCCCCCC[n+]1ccccc1
active: BT-549 breast -42.4% | MDA-MB-435 melanoma -87.6% | SW-620 colon 2.31% | MCF7 breast 2.73% | HCT-116 colon -44.3% | HCC-2998 colon -72.1% | KM12 colon -86.1%
inactive: T-47D breast 12.7%

Cc1nc(Nc2nc3ccccc3o2)nc(-c2cccc([N+](=O)[O-])c2)c1C(=O)Nc1ccc(F)c(Cl)c1
active: T-47D breast 5.31% | MDA-MB-435 melanoma 8.91% | SW-620 colon 9.75% | MCF7 breast 3.7% | HCT-116 colon 6.76% | HCC-2998 colon -25.6% | KM12 colon -14.6%
inactive: BT-549 breast 19.4%

Cc1cccc2c(Nc3ccc(NS(C)(=O)=O)cc3)c3ccc([N+](=O)[O-])cc3nc12
inactive: BT-549 breast 29.1% | MDA-MB-435 melanoma 33.2%
active: T-47D breast 0.696% | SW-620 colon -43.5% | MCF7 breast 0.147% | HCT-116 colon 5.63% | HCC-2998 colon -30.6% | KM12 colon -46.6%

O=S(=O)(NCCO)c1ccc(OCCOc2ccc(S(=O)(=O)NCCO)cc2)cc1
inactive: T-47D breast 84.5% | BT-549 breast 95.7% | MDA-MB-435 melanoma 104% | SW-620 colon 101% | MCF7 breast 96% | HCT-116 colon 102% | KM12 colon 104%
active: HCC-2998 colon 9.56%

COc1ccc(OC)c([N+](=O)[O-])c1C=O
inactive: T-47D breast 56.5% | BT-549 breast 117% | MDA-MB-435 melanoma 101% | SW-620 colon 65.1% | MCF7 breast 38.2% | HCT-116 colon 50.7% | HCC-2998 colon 110% | KM12 colon 95.8%

COc1ccc2oc(=O)cc(C(c3ccc[nH]3)c3ccc[nH]3)c2c1
active: BT-549 breast -13.4% | MDA-MB-435 melanoma -24.3% | HCT-116 colon -3.62% | HCC-2998 colon -5.71% | KM12 colon 4.33%
inactive: T-47D breast 22.5% | SW-620 colon 25.6% | MCF7 breast 13.9%

CC(=O)/C(=C\c1ccc(Cl)cc1)c1ccccc1
inactive: T-47D breast 47.8% | BT-549 breast 14.5% | SW-620 colon 25.6% | KM12 colon 10.1%
active: MDA-MB-435 melanoma -35.2% | MCF7 breast 9.45% | HCT-116 colon 5.06% | HCC-2998 colon 3.78%

Cc1cnc(C=O)c2cccc([N+](=O)[O-])c12
inactive: T-47D breast 82.3% | BT-549 breast 88.5% | MDA-MB-435 melanoma 106% | SW-620 colon 47.4% | MCF7 breast 75.8% | HCT-116 colon 17.5% | HCC-2998 colon 101% | KM12 colon 99.2%

O=C(NNC(=O)c1ccncc1)Nc1ccc([N+](=O)[O-])cc1
inactive: T-47D breast 90.8% | BT-549 breast 121% | MDA-MB-435 melanoma 94.1% | SW-620 colon 100% | MCF7 breast 109% | HCT-116 colon 110% | HCC-2998 colon 106% | KM12 colon 104%

CC1(C)CCc2cc(-c3ccn(S(=O)(=O)c4ccc(Cl)cc4)n3)ccc2O1
inactive: T-47D breast 54.1% | BT-549 breast 88.8% | MDA-MB-435 melanoma 85.8% | SW-620 colon 87.7% | MCF7 breast 71.3% | HCT-116 colon 61.1% | HCC-2998 colon 94.3% | KM12 colon 77%

CCn1nc(-c2ccc(C(=O)OC)cc2)nc2c(=O)n(C)c(=O)nc1-2
inactive: T-47D breast 84.1% | BT-549 breast 98.2% | MDA-MB-435 melanoma 64.1% | SW-620 colon 97.7% | MCF7 breast 80% | HCT-116 colon 51.5% | HCC-2998 colon 116% | KM12 colon 80.4%

COc1ccc2nc(-c3ccccc3)cc(C(C)=O)c2c1
inactive: T-47D breast 69.5% | BT-549 breast 93.6% | MDA-MB-435 melanoma 98% | SW-620 colon 99.9% | MCF7 breast 72.6% | HCT-116 colon 91.2% | HCC-2998 colon 107% | KM12 colon 103%

CCn1nc(-c2ccccn2)c2cccnc2c1=S
inactive: T-47D breast 42% | BT-549 breast 104% | MDA-MB-435 melanoma 81.2% | SW-620 colon 79.4% | HCT-116 colon 17.1% | HCC-2998 colon 72.4% | KM12 colon 72.8%
active: MCF7 breast 7.88%

[O-]c1c[n+](-c2ccc(Cl)cc2)no1
inactive: T-47D breast 83.5% | BT-549 breast 107% | MDA-MB-435 melanoma 100% | SW-620 colon 97.5% | MCF7 breast 84.9% | HCT-116 colon 102% | HCC-2998 colon 101% | KM12 colon 95.8%

COc1cc(-c2c(C#N)c(N)n3c(nc4ccccc43)c2C#N)cc(Br)c1OC
inactive: T-47D breast 65.8% | BT-549 breast 65.1% | MDA-MB-435 melanoma 62.8% | SW-620 colon 41.4% | MCF7 breast 24.6% | HCT-116 colon 18.8% | HCC-2998 colon 89.5% | KM12 colon 21.1%

O=C1CC(c2cccc(-c3cccnc3)c2)=Nc2ccc(Br)cc2N1
inactive: MDA-MB-435 melanoma 43.5% | SW-620 colon 81.8% | MCF7 breast 23.6% | HCT-116 colon 23% | HCC-2998 colon 74.8% | KM12 colon 49.4%
active: T-47D breast -11.6% | BT-549 breast -3.46%

CN1CCN(c2nc(-c3cccnc3)nc3sc4c(c23)CCCCCC4)CC1
inactive: T-47D breast 77.4% | BT-549 breast 95.3% | MDA-MB-435 melanoma 98.4% | SW-620 colon 102% | MCF7 breast 88.2% | HCT-116 colon 85.3% | HCC-2998 colon 56.7% | KM12 colon 100%

COc1cc(C)c2sc3ccccc3c(=O)c2c1NCCN(C)C
inactive: T-47D breast 78.4% | BT-549 breast 93.8% | MDA-MB-435 melanoma 12% | SW-620 colon 34.9% | MCF7 breast 22.2% | HCT-116 colon 43% | HCC-2998 colon 28.9% | KM12 colon 65%

Nc1cc(O)cc(O)c1
inactive: T-47D breast 89% | BT-549 breast 105% | MDA-MB-435 melanoma 106% | SW-620 colon 107% | MCF7 breast 98.3% | HCT-116 colon 95.8% | HCC-2998 colon 98.5% | KM12 colon 99.7%

C/C=C\COc1cc(C)c(Cl)cc1Cl
inactive: T-47D breast 105% | BT-549 breast 126% | MDA-MB-435 melanoma 98% | SW-620 colon 96.2% | MCF7 breast 98.4% | HCT-116 colon 110% | HCC-2998 colon 118% | KM12 colon 109%

O=S(=O)(NC1c2ccccc2Oc2ccccc21)c1cc(Cl)ccc1Cl
inactive: T-47D breast 74.1% | BT-549 breast 91.1% | MDA-MB-435 melanoma 105% | SW-620 colon 87.5% | MCF7 breast 91.9% | HCT-116 colon 90.4% | HCC-2998 colon 99.1% | KM12 colon 102%

N#Cc1cnc2ccc(NCc3cnc[nH]3)cc2c1Nc1ccc(F)c(Cl)c1
inactive: T-47D breast 57.2% | BT-549 breast 74.2% | MDA-MB-435 melanoma 92.4% | SW-620 colon 71.7% | MCF7 breast 91.9% | HCT-116 colon 56.1% | HCC-2998 colon 91.4% | KM12 colon 84.2%

CN(C)c1ccc2c(c1)OC(N)=C(C#N)C2c1ccc2c(c1)CCO2 (centres undefined)
inactive: T-47D breast 66.8% | BT-549 breast 16.7% | SW-620 colon 31.9% | MCF7 breast 16.9% | HCC-2998 colon 36.8% | KM12 colon 24.2%
active: MDA-MB-435 melanoma 0.989% | HCT-116 colon 5.3%

Nc1ccc(C2=CC(c3ccc(Cl)cc3)N3C=CSC3=N2)cc1 (centres undefined)
active: T-47D breast -11% | BT-549 breast -50.7% | MDA-MB-435 melanoma -65.7% | SW-620 colon -60.5% | MCF7 breast -32.1% | HCT-116 colon -89.3% | HCC-2998 colon -95.7% | KM12 colon -41.4%

CCOC(=O)c1ccc(N(C=O)CCC(=O)CCl)cc1
active: T-47D breast -4.12% | BT-549 breast -63.2% | MDA-MB-435 melanoma -23.9% | SW-620 colon 7.93% | MCF7 breast -8.44% | HCT-116 colon 1.64% | KM12 colon 4.98%
inactive: HCC-2998 colon 14.2%

O=C(O)CCCCSCCCCC(=O)O
inactive: T-47D breast 86.7% | BT-549 breast 110% | MDA-MB-435 melanoma 107% | SW-620 colon 111% | MCF7 breast 97.5% | HCT-116 colon 108% | HCC-2998 colon 106% | KM12 colon 110%
